Screening data deposited in PubChem BioAssay by The Scripps Research Institute Molecular Screening Center.
PME-1 inh: blocks human protein phosphatase methylesterase 1 | inhibition, % at 5.9 µM | recombinant PME-1, FP-Rh probe fluorescence polarization | Q9Y570 | AID 2130 | hit rate 0.53% among 320,000;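 active = inhibition above the campaign mean of all compounds plus 3 SD, cut at about 26% in these data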;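 also: competitive labeling of PME-1 active site by serine hydrolase directed probe; inhibitors block probe labeling so polarization falls and inhibition rises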
PRMT1 inh: PRMT1 (human) inhibition, primary screen; Q99873; recombinant PRMT1, activity-based probe fluorescence polarization; inhibition, % at 2.79 µM; hit rate 1.3% among 370,000;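 active = inhibition above about 21% made by adding two undisclosed values, limit read from the data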
Target sequence (Q99873 whole entry, looked up): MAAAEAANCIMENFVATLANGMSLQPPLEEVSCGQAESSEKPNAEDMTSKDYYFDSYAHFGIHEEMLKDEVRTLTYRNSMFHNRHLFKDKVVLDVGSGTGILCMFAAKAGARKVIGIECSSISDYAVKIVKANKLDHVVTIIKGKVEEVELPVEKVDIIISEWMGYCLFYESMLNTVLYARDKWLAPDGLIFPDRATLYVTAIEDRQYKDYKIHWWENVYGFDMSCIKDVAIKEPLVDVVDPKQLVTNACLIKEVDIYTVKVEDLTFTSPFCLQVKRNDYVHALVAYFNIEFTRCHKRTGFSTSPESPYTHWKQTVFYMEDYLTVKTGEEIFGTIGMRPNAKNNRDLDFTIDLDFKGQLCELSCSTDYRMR
SIAE primary: human SIAE inhibition, primary screen | Q9HAT2 | SIAE FP-Rh probe binding, fluorescence polarization | inhibition, % at 9.66 µM | hit rate 0.69% among 370,000 | AID 1053197;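 active = inhibition above a cutoff: mean of compounds within the control limits plus 3 SD of those, cut at about 17% in these data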
Fam108B counter: Fam108B inhibition, counter-screen for RBBP9 inhibitors; recombinant Fam108B, FP-Rh probe fluorescence polarization; inhibition, % at 9.51 µM; hit rate 0.33% among 300,000; AID 1947;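 active = inhibition above the screen mean inhibition plus 3 SD, computed separately per campaign, cut at about 18% in these data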;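 also: inhibitors lower polarization as less probe binds the enzyme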
TCR-CD3 inh: blocks the human TCR-CD3 interaction; TAMRA-labeled TCR probe fluorescence, biochemical; inhibition, % at 9.4 µM; hit rate 0.37% among 360,000; AID 651800; in the data active = inhibition above about 19%;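 also: recombinant mutant TCR 2C K166C tagged with TAMRA read by polarization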
PAD4 inh: blocks human protein arginine deiminase 4; recombinant PAD4, RCA probe fluorescence polarization; inhibition, % at 6.36 µM; hit rate 0.41% among 330,000;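 active = percent inhibition above a cutoff equal to the mean of all tested compounds plus 3 SD, cut at about 15% in these data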
PAD4 FP conf: PAD4 (human) inhibition, confirmed; shares compounds with PAD4 inh; recombinant PAD4, RCA probe fluorescence polarization; inhibition, % at 6.36 µM; hit rate 28% among 1,200; AID 488796;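 active = mean inhibition across replicates above the hit cutoff set by the earlier primary screen, cut at about 15% in these data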;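 also: inhibitors block active-site labeling by the probe so polarization falls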
Hits are given with their value; n = inactive; x = no result given. Sampled rows, rich in hits. Any-hit rate of the full collection: about 2.6%.

SMILES	PME-1 inh	PRMT1 inh	SIAE primary	Fam108B counter	TCR-CD3 inh	PAD4 inh	PAD4 FP conf
O=S(=O)(CCSc1nc2ccccc2o1)c1nc2ccccc2s1	n	n	n	n	n	17	16
Cc1nnc(SC(=O)N2c3ccccc3Sc3ccccc32)s1	n	n	n	n	n	34	n
COc1ccccc1CNC(=O)COC(=O)c1cc(-c2ccco2)nc2ccccc12	n	n	n	n	n	n	x
Cc1ccc2cc(C(c3nnnn3C(C)(C)C)N3CCCCCC3)c(=O)[nH]c2c1 (stereo not given)	n	x	x	n	x	n	x
CCCCCc1ccc(NC(=O)OCCN2C(=O)CCC23CCC(c2ccccc2)CC3)cc1 (stereo not given)	x	n	n	x	x	x	x
O=C(Nc1ccccc1)Nc1ccc2snnc2c1	n	n	n	n	n	n	x
CC(C)(C)OC(=O)N1c2ccccc2[C@]2(N3CCCC3)C[C@H](C(=O)O)N(C(=O)OC(C)(C)C)[C@H]12	x	n	n	x	x	x	x
Cc1cccc(CNC(=O)NC2CCCCN(Cc3cccc(Cl)c3)C2=O)c1 (stereo not given)	x	n	n	x	x	x	x
O=C(O)CC/C(=N\NC(=O)CNC(=O)c1ccc(F)cc1)c1ccccc1	n	n	n	n	n	18	n
CCN1C(=O)CS/C1=N\S(=O)(=O)c1ccc(Cl)cc1	n	n	n	n	n	n	x
CC(C)[C@H](N)c1nnc(SCC(=O)c2ccc(Cl)cc2)o1	n	n	n	n	n	15	n
CC(=O)C1=C(O)C(=O)N(CC(=O)O)C1c1ccccc1Cl (stereo not given)	n	x	x	n	x	20	n
CCc1nnc(N/N=C/c2cccs2)n1N	n	n	n	n	n	34	n
Cc1ccc(CNC(=O)c2ccc(S(=O)(=O)N3CCCCC3)cc2)cc1	x	n	n	x	n	x	x
COc1cccc2cc(C(=O)NC3CC(C)(C)NC(C)(C)C3)c(=O)oc12	n	x	x	n	x	79	n
Nc1nc2c(ncn2[C@@H]2O[C@H](C(=O)N[C@H](Cc3ccccc3)C(=O)NCc3ccccc3)[C@@H](O)[C@H]2O)c(=O)[nH]1	x	n	n	x	n	x	x
C[C@@H]1COc2cccc(F)c2S(=O)(=O)N1C	x	n	n	x	x	x	x
O=C(NCCCO)c1nnc(Cc2c(F)cccc2Cl)o1	n	n	n	n	n	50	n
CCN1c2ccccc2N(C)C1(C)c1ccccc1 (stereo not given)	n	x	x	n	x	20	n
CCN(CC)C(=O)CSc1nnc(-c2ccccc2)c(-c2ccccc2)n1	n	n	n	n	n	15	n
CC[C@H](CCCc1ccc(F)cc1)CN(Cc1ccc(OC)cc1)S(=O)(=O)c1ccc(C)cc1	x	n	n	x	x	x	x
COc1ccc(-n2c(SCC(=O)Nc3ccc(C)cc3)nc(O)c(Cc3ccccc3)c2=O)cc1	n	n	n	n	n	n	x
CCC(=O)N(C)C[C@@H]1[C@H](c2ccc(C3=CCCCC3)cc2)[C@H](CO)N1C(=O)CC	x	n	n	x	x	x	x
CCCCCN1N=C(C)CC1=O	n	n	n	n	n	22	n
CCOC(=O)C1=C(COC(=O)c2ccc([N+](=O)[O-])s2)NC(=O)NC1C (stereo not given)	x	n	n	x	n	26	17
SMILES	PME-1 inh	PRMT1 inh	SIAE primary	Fam108B counter	TCR-CD3 inh	PAD4 inh	PAD4 FP conf
O=C1c2cccn2CC2Cc3ccccc3N12 (stereo not given)	x	n	n	x	x	x	x
COc1ccc(CCn2c(N)c(C#N)c3nc4ccccc4nc32)cc1OC	34	n	n	n	n	24	n
O=C(O)c1cc(S(=O)(=O)Nc2ccc3oc(=O)sc3c2)ccc1O	n	86	n	n	n	37	19
Cc1ccc(S(=O)(=O)Nc2ccc3oc(=O)sc3c2)c(C)c1	n	59	n	n	n	22	n
Fc1ccc2c(c1)C1C=CCC1C(c1cc3c(cc1Br)OCO3)N2 (stereo not given)	n	n	n	n	n	n	x
Cc1ccccc1-c1cc2c(nn1)-c1ccccc1C2=O	n	n	n	n	n	58	n
COc1cc2oc(=O)ccc2cc1[C@H](O)[C@@H](O)C(C)(C)O	n	n	n	x	n	45	n
CC(C)c1ccc(N(C(=O)c2cc3ccccc3oc2=O)C2C=CS(=O)(=O)C2)cc1 (stereo not given)	n	n	n	n	n	17	n
Fc1ccc(Cn2c(SCc3ccc(F)c(C(F)(F)F)c3)nnc2C(F)(F)F)cc1	n	n	n	n	n	23	n
CCn1c2ccccc2c2cc(NC(=O)COC(=O)c3cccc(OC)c3)ccc21	x	n	n	x	x	x	x
CCc1nnc(N/N=C/c2c(Cl)cccc2Cl)n1N	n	n	n	n	n	21	n
c1ccc(Nc2ccccc2Nc2ccccn2)nc1	n	n	n	n	n	30	n
CC1(NC(=O)Cc2csc(-c3cccc(Cl)c3)n2)CCS(=O)(=O)C1 (stereo not given)	n	n	n	x	n	21	n
N#CCC[C@H]1CC[C@]2(CCCN(C(=O)c3ccc4ccccc4n3)C2)O1	x	n	n	x	x	x	x
c1ccc(Nc2cc(Nc3ccccc3)[nH]n2)cc1	n	n	n	n	n	31	n
COc1ccc(S[C@]2(C(=O)N3CCN(c4ncccn4)CC3)CC(=O)N(c3ccc4ccccc4c3)[C@@H]2c2ccc(OC)cc2)cc1	x	n	n	x	x	x	x
Clc1ccc2nc(CNc3nc(N4CCOCC4)nc4c3ncn4-c3ccsc3)[nH]c2c1	x	n	n	x	x	x	x
COc1ccc(C(=O)Nc2ccc(S(=O)(=O)N3CCCCC3)cc2)cc1OC	n	n	n	n	n	n	x
COc1cccc(-c2cc3nc(C)c(C)c(N4CCN(Cc5ccco5)CC4)n3n2)c1	x	n	n	x	x	x	x
COc1cc(/C=C/C(=O)OCC(=O)N(C)Cc2ccccc2)cc(OC)c1OC	x	n	n	x	n	26	n
CN(C)S(=O)(=O)c1cccc(NC(=O)CCCc2nc3ccccc3c(=O)[nH]2)c1	n	n	n	n	n	29	n
COc1ccc(-c2cc(C(=O)NN=Cc3cccn3C)[nH]n2)cc1	x	n	n	x	x	x	x
Cc1nc(SCC(=O)c2ccccc2)[nH]c(=O)c1Oc1ccc(Cl)cc1	n	n	n	n	n	21	n
N#CCCn1[nH]c(-c2ccccc2)cc1=O	n	n	n	n	n	51	n
CCN1CCN(C(c2cc3cccc(C)c3[nH]c2=O)c2nnnn2Cc2ccccc2)CC1 (stereo not given)	n	n	n	n	n	n	x
O=C(O)c1ccccc1Sc1c([N+](=O)[O-])cc(C(F)(F)F)cc1[N+](=O)[O-]	n	n	n	n	n	45	26
C/C(=C\C(=O)c1ccc(F)cc1)Nc1ccc(N2CCOCC2)cc1	n	n	n	n	n	39	n
COc1ccc(C(=O)Oc2cc(N)n(S(=O)(=O)c3ccc(C)cc3)n2)cc1	n	n	n	n	n	n	x
CC(=O)C1=C(c2ccccc2)N(C(C)=O)n2c(C)nnc2S1	n	73	n	n	n	68	59
C[C@H]1[C@@H](N(C)C)CC[C@@]23CCCN2C(=O)CCC[C@@H]13	x	n	n	x	x	x	x
